Laboratory results from PubChem BioAssay AID743096 (Vanderbilt Specialized Chemistry Center, 2013).
Calls of active or inactive are those of the source.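 Rule for the calls: active = calcium signal above 60% of the top acetylcholine response at human muscarinic M5 receptors, as a positive modulator; inactive = the rest.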

These compounds were tested against Muscarinic acetylcholine receptor M2 (Homo sapiens) (UniProt P08172) (assay: M2 receptor positive allosteric modulation, selectivity assay for M5 PAM discovery project, cell-based, human M2 (AID 743096)). Conditions: CHO-K1 hM2/Gqi5, calcium flux, ACh EC20 potentiation; series mostly up to 30 µM.
Sequence of Muscarinic acetylcholine receptor M2 (Homo sapiens) (P08172 whole entry, looked up): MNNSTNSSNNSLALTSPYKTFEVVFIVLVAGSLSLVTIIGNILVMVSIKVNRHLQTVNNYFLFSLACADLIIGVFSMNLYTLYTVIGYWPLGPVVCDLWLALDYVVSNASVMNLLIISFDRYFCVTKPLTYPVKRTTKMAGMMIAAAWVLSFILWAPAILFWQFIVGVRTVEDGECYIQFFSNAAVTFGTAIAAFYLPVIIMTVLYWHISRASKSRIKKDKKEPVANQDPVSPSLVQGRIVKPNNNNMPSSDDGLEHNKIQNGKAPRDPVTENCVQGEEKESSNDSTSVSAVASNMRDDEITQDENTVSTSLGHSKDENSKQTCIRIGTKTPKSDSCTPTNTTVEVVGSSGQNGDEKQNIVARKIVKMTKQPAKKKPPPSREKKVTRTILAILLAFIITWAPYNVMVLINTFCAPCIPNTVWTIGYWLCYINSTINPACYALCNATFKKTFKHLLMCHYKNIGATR

outcome, inactive:
CCN(Cc1ccccc1)C(=O)C1CCN(S(=O)(=O)c2ccc3c(c2)OCCO3)CC1
CCN(C(=O)C1CCN(S(=O)(=O)c2ccc3[nH]ncc3c2)CC1)[C@H](C)c1ccccc1
CCN(Cc1ccccc1)C(=O)C1CCN(S(=O)(=O)c2ccc(OC)cc2)CC1
CCN(Cc1ccccc1Cl)C(=O)C1CCN(S(=O)(=O)c2ccc3[nH]ncc3c2)CC1
CCN(C(=O)C1CCN(S(=O)(=O)c2ccc(OC)cc2)CC1)[C@H](C)c1ccccc1
CCN(Cc1ccccc1C(F)(F)F)C(=O)C1CCN(S(=O)(=O)c2ccc3[nH]ncc3c2)CC1
